Measured values as given in the supplement of paper PMC13380429.

System: Vero E6 infected with SARS-CoV-2
Test: inhibition of SARS-CoV-2 cytopathic effect; higher = more antiviral protection, active = above 15
Conditions: 48 h

Structure (SMILES) | inhibition of SARS-CoV-2 cytopathic effect (1 nM) | inhibition of SARS-CoV-2 cytopathic effect (8.33 nM) | inhibition of SARS-CoV-2 cytopathic effect (100 nM) | inhibition of SARS-CoV-2 cytopathic effect (833.33 nM) | inhibition of SARS-CoV-2 cytopathic effect (10000 nM)
NC(Cc1ccc(I)cc1)C(=O)O (stereo in doubt) [4-iodo-L-phenylalanine] | 0.62% (inactive) | -0.66% (inactive) | 0.54% (inactive) | 0.32% (inactive) | -0.26% (inactive)
Cc1ccc(S(=O)(=O)NC2c3ccccc3Oc3ccccc32)cc1 | -5.59% (inactive) | -2.13% (inactive) | -2.17% (inactive) | -6.38% (inactive) | -2.38% (inactive)
N#CN=C(NCCCCCCOc1ccc(Cl)cc1)Nc1ccncc1 | 0.77% (inactive) | -0.03% (inactive) | -4.25% (inactive) | -15% (inactive) | -17.4% (inactive)
O=C(O)CCNC(=O)c1ccccc1 [betamipron] | -2.23% (inactive) | -0.21% (inactive) | 0.07% (inactive) | -1.91% (inactive) | -2.18% (inactive)
CCCCN(CC)c1nc(C)nc2c1c(C)c(C)n2-c1c(C)cc(C)cc1C [antalarmin] | -0.13% (inactive) | -2.86% (inactive) | 1.21% (inactive) | -0.62% (inactive) | 2% (inactive)
COc1ccc(Cl)c(Nc2nc3ccccc3nc2NS(=O)(=O)c2cccc(NC(=O)C(C)(C)N)c2)c1 [pilaralisib] | 0.3% (inactive) | 0.48% (inactive) | 1.1% (inactive) | 0.71% (inactive) | -1.82% (inactive)
O=C1c2cccc3c2[C@H](CCC3)CN1[C@@H]1CN2CCC1CC2 [palonosetron] | -2.25% (inactive) | -0.74% (inactive) | -0.65% (inactive) | -0.13% (inactive) | -0.75% (inactive)
CC(C)c1cnn2c(NCc3ccccc3)cc(NCCCCCCN)nc12 | 2.49% (inactive) | -1.33% (inactive) | -2.16% (inactive) | 1.83% (inactive) | -12.8% (inactive)
COc1ccc(CNCc2cccc3ccccc23)cc1 | -2.74% (inactive) | -2.35% (inactive) | -0.58% (inactive) | -2.06% (inactive) | -0.83% (inactive)
CCOc1cc(C(C)(C)C)ccc1C1=N[C@@](C)(c2ccc(Cl)cc2)[C@@](C)(c2ccc(Cl)cc2)N1C(=O)N1CCN(CCCS(C)(=O)=O)CC1 | -1.23% (inactive) | -0.35% (inactive) | 1.86% (inactive) | 1.64% (inactive) | 5.99% (inactive)
CCO[C@@H](Cc1ccc(OCCc2ccc(OS(C)(=O)=O)cc2)cc1)C(=O)O [tesaglitazar] | -2.83% (inactive) | -3.5% (inactive) | 0.15% (inactive) | -2.48% (inactive) | 1.52% (inactive)
OC(c1cc(C(F)(F)F)nc2c(C(F)(F)F)cccc12)C1CCCCN1 (stereo not given) [mefloquine] | -1.64% (inactive) | 0.59% (inactive) | -0.03% (inactive) | -3.31% (inactive) | 73.3% (active)
CC1(C)CCC(C)(C)c2cc(Cn3cccn3)c(/C=C/c3ccc(C(=O)O)cc3)cc21 [palovarotene] | 3.77% (inactive) | 1.22% (inactive) | 1.2% (inactive) | 0.58% (inactive) | 2.48% (inactive)
CCCCCCCC/C=C/CCCCCCCC(=O)OC[C@H]1O[C@@H](n2ccc(N)nc2=O)C(F)(F)[C@@H]1O [gemcitabine-elaidate] | -0.31% (inactive) | -0.77% (inactive) | -1.9% (inactive) | 0.35% (inactive) | 3% (inactive)
Nc1nc(-c2nn(Cc3ccccc3F)c3ncccc23)ncc1C1CC1 | 1.54% (inactive) | 2.15% (inactive) | -0.39% (inactive) | -2.42% (inactive) | -5.17% (inactive)
CN(C)CCCC1(c2ccc(F)cc2)OCc2cc(C#N)ccc21 (stereo not given) [citalopram] | -0.29% (inactive) | 2.58% (inactive) | 1.49% (inactive) | -0.995% (inactive) | -4.99% (inactive)
O=C1c2cccnc2OC[C@@H]2CCCN12 | 0.83% (inactive) | 1.33% (inactive) | 0.65% (inactive) | 0.64% (inactive) | -2.21% (inactive)
CCn1c(-c2nonc2N)nc2cncc(C(=O)N3CC[C@H](N)C3)c21 | 0.81% (inactive) | 3.31% (inactive) | 2.3% (inactive) | -3.28% (inactive) | -2.39% (inactive)
C[C@H](O)[C@H](O)[C@H]1CNc2nc(N)[nH]c(=O)c2N1 [sapropterin] | -2.03% (inactive) | 2.62% (inactive) | 1% (inactive) | 0.55% (inactive) | -1.44% (inactive)
